# Experimental data taken from PubChem BioAssay AID2232 (The Scripps Research Institute Molecular Screening Center, 2010).
# Hit rate of the full screen: of about 1,100 compounds, about 790 (72%) were called active.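 The calls were made as follows: active = mean inhibition across replicates above the hit cutoff set in the primary screen (cut at about 26% in these data); inactive = the rest.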 The set was probably picked from earlier hits. The list is a sample of the results.
# Biological target: Acyl-protein thioesterase 2 (Homo sapiens) (UniProt O95372)
# Sequence (O95372 whole entry, looked up): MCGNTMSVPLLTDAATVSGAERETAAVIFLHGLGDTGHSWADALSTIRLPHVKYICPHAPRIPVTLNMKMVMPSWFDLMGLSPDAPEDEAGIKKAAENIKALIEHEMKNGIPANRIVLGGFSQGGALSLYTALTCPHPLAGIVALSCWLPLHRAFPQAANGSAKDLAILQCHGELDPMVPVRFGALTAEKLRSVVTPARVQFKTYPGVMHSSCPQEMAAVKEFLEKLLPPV
# Assay: inhibition of human lysophospholipase 2 – biochemical, fluorescence polarization, FP-Rh probe ABPP, counter-screen for PME1 inhibitor project, confirmation (AID 2232);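 also: blocked labeling of the enzyme by serine hydrolase FP-Rh probe lowers polarization; 0% = enzyme with DMSO and 100% = wells lacking LYPLA2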
# Conditions: recombinant LYPLA2, FP-Rh probe fluorescence polarization; at 5.9 µM; active compounds read high
row,Compound,inhibition
1,O=[N+]([O-])c1ccc(N2CCN(CC(O)COc3ccccc3)CC2)cc1 (centres undefined),29.1% (active)
2,CC(=O)c1ccc(N2CCN(C(=O)C3CCN(S(=O)(=O)c4ccc5c(c4)CC(C)N5C(=O)C4CC4)CC3)CC2)cc1 (centres undefined),72% (active)
3,O=C1C2CCCN2C(=O)N1CCCCN1CCN(c2cccc(C(F)(F)F)c2)CC1 (centres undefined),55.6% (active)
4,COc1ccc(C(C#N)Nc2ccc(C)cc2)cc1 (centres undefined),3.09% (inactive)
5,CCCCCC1CCC(c2nnc(SCC(C)=O)o2)CC1 (centres undefined),37.8% (active)
6,O=C(CCCN1C(=O)c2cccc3cccc(c23)C1=O)N1CCN(Cc2ccc3c(c2)OCO3)CC1,55.4% (active)
7,Cc1cc(OCCCN2CCN(Cc3ccccc3)CC2)ccc1[N+](=O)[O-],40.4% (active)
8,CCC(=O)c1ccc(OCC(O)CN2CCN(c3cccc(C(F)(F)F)c3)CC2)cc1 (centres undefined),62.3% (active)
9,CSc1cccc(NC(=O)CN2C(=O)COc3ccc(S(=O)(=O)N4CCOCC4)cc32)c1,33.8% (active)
10,Cc1cc(C)c(C#N)c(SCc2[nH]nc3c2C(c2ccccc2)C(C#N)=C(N)O3)n1 (centres undefined),48.2% (active)
11,COc1ccc(N2CC(C(=O)NCCN3C(=O)S/C(=C\c4cccnc4)C3=O)CC2=O)c(OC)c1 (centres undefined),6.43% (inactive)
12,O=C(c1cc(-c2ccc(Cl)cc2)on1)N1CCN(c2ccccc2)CC1,2.82% (inactive)
13,COc1ccccc1C(=O)NC(CCSC)C(=O)N1CCN(C/C=C/c2ccccc2)CC1 (centres undefined),31.7% (active)
14,CCCCCCOc1ccc(OC(=O)c2cccnc2)cc1,59.1% (active)
15,Cc1ccc(C(c2sc3nc(C)nn3c2O)N2CCN(c3ccc(F)cc3)CC2)cc1 (centres undefined),30% (active)
16,O=C(Nc1ccc(N2CCN(C(=O)c3ccccc3)CC2)c(Cl)c1)c1cccnc1,27% (active)
17,COc1ccc(N2CCN(C(=O)c3ccc(N4CCCCS4(=O)=O)cc3)CC2)cc1,56.2% (active)
18,CCOC(=O)c1cc2cc(-c3c(C(=O)OCC)oc4cc(O)cc(O)c4c3=O)ccc2o1,36.7% (active)
19,O=C(Cc1ccc(-n2c(=O)[nH]c3ccccc3c2=O)cc1)N1CCN(c2cccc(Cl)c2)CC1,48.3% (active)
20,Cc1nc([N+](=O)[O-])cn1CC(=O)Nc1ccc(Cl)cc1,34.4% (active)
21,Cc1nc([N+](=O)[O-])cn1CC(=O)Nc1ccc2c(c1)OCO2,26.8% (active)
22,CN(CCc1ccccn1)C(=O)c1ccc(OC2CCN(CCc3ccccc3)CC2)cc1,21.1% (inactive)
23,N#Cc1cc([N+](=O)[O-])ccc1Oc1cccc(/C=N/NC(=O)c2ccc(Cl)cc2)c1,15.7% (inactive)
24,Cc1ccc(N2CCN(C3=NC(=O)/C(=C\c4cccs4)S3)CC2)cc1,56.2% (active)
